This is an account of results in the supplement of paper PMC11732987, “Enantioselective OTUD7B fragment discovery through chemoproteomics screening and high-throughput optimisation” (Communications Chemistry, 2025).

Unmarked numbers belong to inactive results.

What all share (assay): log2 ratio of Biotin-Ahx-Ub-VS probe labelling (fragment/DMSO); higher = less target engagement (more negative = stronger competition), active = hit call of the paper (q ≤ 0.05, log2 ratio ≤ -1)
Common to all, as to details: compound concentration: 200 uM; treatment time: 3 h

Assay [1] has as its target T1, OTUD6B (UniProt Q8N6M0).
T1 sequence (whole entry): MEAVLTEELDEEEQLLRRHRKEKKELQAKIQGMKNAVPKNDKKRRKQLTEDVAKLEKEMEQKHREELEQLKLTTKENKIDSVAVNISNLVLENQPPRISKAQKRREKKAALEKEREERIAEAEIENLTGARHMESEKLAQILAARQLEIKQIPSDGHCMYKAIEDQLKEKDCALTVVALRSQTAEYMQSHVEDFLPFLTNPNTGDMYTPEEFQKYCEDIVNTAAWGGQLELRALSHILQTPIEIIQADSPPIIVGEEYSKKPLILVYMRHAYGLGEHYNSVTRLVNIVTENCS
The gist of the method:
(§1)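 Global-median-normalised Spectronaut label-free quantities were compared by unpaired t-test, and values are average log2 ratios of fragment over vehicle. Only proteins with ≥2 unique peptides were used. HEK293T lysate (495 µg per sample) was treated in triplicate with fragment at 200 µM or vehicle for 3 h and then with Biotin-Ahx-Ub-VS at 0.5 µM final for 1 h. Labelled DUBs were then NeutrAvidin-enriched, digested with LysC and trypsin, and run by diaPASEF LC-MS/MS.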

Assay [2] concerns the target T2, OTUD7B (UniProt Q6GQQ9).
T2 sequence (whole entry): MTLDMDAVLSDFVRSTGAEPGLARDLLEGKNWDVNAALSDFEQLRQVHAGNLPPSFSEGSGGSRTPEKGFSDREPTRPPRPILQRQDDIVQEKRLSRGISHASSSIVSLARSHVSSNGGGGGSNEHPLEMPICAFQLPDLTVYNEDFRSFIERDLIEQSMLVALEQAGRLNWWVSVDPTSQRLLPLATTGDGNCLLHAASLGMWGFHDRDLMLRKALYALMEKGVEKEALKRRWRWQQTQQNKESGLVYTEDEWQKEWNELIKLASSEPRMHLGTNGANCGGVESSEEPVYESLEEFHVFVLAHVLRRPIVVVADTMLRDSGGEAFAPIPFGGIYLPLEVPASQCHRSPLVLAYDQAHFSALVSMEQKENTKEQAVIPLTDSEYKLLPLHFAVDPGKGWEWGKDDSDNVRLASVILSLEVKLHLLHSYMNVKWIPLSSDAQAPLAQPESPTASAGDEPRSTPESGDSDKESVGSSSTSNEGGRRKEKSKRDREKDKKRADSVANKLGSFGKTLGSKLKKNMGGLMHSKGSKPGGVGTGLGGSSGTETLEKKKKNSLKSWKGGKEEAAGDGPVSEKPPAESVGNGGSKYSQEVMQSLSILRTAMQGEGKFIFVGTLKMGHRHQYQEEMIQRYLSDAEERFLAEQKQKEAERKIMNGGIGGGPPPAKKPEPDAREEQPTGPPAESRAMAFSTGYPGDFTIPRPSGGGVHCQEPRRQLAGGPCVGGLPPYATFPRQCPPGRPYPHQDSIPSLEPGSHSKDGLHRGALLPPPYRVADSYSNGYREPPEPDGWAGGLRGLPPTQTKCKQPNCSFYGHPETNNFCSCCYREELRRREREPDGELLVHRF
The gist of the method:
as §1

Assay [3] deals with PRPF8 (UniProt Q6P2Q9). An outline of the steps: as §1
The target of assay [4] is T3, PSMD7 (UniProt P51665).
T3 sequence (whole entry): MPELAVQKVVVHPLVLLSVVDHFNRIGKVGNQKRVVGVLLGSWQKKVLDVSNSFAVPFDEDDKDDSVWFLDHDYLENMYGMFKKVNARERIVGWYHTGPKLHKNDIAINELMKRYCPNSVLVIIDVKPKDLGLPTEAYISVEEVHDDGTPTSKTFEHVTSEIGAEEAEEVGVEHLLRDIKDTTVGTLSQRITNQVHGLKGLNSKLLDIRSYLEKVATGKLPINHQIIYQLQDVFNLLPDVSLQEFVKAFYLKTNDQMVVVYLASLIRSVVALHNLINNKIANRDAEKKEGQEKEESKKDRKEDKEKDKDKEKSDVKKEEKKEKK
The gist of the method:
as §1

In assay [5] the target is UCHL1 (UniProt P09936). An outline of the steps: as §1
UCHL1, sequence (P09936 whole entry, looked up): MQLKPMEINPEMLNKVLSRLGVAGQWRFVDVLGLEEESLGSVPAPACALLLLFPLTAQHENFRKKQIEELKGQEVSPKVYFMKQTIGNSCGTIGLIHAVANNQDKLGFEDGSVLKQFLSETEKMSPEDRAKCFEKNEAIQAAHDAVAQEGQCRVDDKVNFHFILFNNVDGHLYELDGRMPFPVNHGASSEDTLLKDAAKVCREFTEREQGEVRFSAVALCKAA
Assay [6] addresses T4, UCHL3 (UniProt P15374).
T4 sequence (whole entry): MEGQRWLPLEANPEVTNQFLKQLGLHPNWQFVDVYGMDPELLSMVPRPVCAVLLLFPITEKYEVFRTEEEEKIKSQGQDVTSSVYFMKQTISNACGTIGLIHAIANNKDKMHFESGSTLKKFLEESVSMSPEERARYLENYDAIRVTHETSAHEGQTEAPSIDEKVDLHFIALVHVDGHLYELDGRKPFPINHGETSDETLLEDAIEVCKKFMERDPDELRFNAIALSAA
The gist of the method:
as §1

For assay [7], the target named is T5, UCHL5 (UniProt Q9Y5K5).
T5 sequence (whole entry): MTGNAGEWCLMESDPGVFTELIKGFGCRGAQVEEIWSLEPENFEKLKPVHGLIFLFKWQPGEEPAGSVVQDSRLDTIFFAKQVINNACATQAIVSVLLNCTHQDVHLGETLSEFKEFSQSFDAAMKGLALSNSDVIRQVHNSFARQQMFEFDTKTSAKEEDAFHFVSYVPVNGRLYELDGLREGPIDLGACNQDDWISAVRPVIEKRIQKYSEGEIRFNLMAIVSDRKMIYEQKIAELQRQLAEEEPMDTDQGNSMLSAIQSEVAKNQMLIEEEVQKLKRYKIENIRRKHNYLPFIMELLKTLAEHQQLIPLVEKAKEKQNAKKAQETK
The gist of the method:
as §1

The target in assay [8] is USP10 (UniProt Q14694). An outline of the steps: as §1
USP10, sequence (Q14694 whole entry): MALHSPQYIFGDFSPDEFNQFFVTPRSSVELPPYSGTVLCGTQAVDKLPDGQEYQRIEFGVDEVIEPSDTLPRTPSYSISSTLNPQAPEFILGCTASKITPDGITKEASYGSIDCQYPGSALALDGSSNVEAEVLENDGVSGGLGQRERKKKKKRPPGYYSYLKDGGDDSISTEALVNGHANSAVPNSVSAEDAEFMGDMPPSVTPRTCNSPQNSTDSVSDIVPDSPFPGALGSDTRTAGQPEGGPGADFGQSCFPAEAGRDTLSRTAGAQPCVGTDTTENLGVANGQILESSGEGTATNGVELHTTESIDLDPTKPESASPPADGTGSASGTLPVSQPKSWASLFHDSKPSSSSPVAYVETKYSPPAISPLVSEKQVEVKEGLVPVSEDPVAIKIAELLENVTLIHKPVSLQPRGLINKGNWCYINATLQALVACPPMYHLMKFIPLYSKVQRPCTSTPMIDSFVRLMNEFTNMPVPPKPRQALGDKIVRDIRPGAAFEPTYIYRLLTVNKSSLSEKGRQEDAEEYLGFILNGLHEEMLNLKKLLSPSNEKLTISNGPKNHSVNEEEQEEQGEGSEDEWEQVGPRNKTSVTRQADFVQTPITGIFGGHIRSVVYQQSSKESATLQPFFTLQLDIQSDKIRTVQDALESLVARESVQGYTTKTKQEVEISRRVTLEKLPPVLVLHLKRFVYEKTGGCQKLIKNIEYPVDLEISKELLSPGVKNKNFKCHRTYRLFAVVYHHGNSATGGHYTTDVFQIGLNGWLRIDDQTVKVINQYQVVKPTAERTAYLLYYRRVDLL
In assay [9] the target is T6, USP15 (UniProt Q9Y4E8).
T6 sequence (whole entry): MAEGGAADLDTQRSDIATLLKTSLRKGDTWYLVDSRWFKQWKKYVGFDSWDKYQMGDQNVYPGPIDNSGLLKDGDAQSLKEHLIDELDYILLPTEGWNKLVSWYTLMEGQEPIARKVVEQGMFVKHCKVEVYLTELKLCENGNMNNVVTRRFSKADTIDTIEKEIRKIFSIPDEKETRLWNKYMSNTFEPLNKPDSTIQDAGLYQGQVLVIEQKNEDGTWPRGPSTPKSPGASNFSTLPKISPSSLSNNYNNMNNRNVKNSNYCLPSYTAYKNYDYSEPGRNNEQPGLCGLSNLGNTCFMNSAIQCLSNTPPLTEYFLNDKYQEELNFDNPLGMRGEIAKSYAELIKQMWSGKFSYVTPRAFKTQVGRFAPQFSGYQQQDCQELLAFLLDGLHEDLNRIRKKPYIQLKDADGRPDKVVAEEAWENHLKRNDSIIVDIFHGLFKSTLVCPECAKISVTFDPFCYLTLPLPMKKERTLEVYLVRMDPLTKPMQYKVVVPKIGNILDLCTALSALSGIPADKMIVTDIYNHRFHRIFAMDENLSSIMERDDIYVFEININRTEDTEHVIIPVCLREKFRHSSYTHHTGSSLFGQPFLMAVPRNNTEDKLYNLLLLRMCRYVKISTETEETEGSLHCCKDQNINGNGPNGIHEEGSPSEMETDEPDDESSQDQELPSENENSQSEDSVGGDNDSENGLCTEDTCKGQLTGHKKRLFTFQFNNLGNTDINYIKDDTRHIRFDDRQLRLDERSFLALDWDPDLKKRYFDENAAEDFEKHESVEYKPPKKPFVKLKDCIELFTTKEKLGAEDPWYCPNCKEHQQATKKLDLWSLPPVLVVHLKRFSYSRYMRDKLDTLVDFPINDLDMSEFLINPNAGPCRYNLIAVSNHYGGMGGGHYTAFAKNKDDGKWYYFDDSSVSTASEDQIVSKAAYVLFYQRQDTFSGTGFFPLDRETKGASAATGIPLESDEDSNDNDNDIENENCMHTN
The gist of the method: as §1

For `Cc1ccc(CN(C)C(=O)CCl)o1`, the “log2 ratio of Biotin-Ahx-Ub-VS probe labelling” value in assay [1] is 0.0695; in assay [2], -0.158; in assay [3], -0.0488; in [4] it was 0.0152; in [5], -1.38 (active); in assay [6], 0.611. Moreover, the “log2 ratio of Biotin-Ahx-Ub-VS probe labelling” value was -0.238 in assay [7], -0.157 in assay [8] and -0.201 in assay [9].
